# PubChem BioAssay (EPA / NIEHS)
# “And” between values parts separate entries of the source, which are not always exact repeats. Identical values can stand only once. Records with an inconclusive call do not appear. The source made the active and inactive calls. The calls were made as follows: active = hit-call score of the fitted dose curve at least 0.9, where 1 is the maximum; inconclusive = response in the unintended direction; inactive = score below 0.9.
# Assays:
# [1] = TOX21_p53_BLA_p2_viability: Viability Assessment in the Tox21 HCT-116 p53 Agonism Beta-lactamase Assay, Phase 2 (AID 2283591);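 also: compound exposure lasted 16 h at 37 °C; actives lower the ATP signal meaning cytotoxicity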
# How it was run: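 HCT-116 p53-bla cells (4000/well) rested 5 h at 37C, then received compounds in DMSO (217-fold dilution) for 16 h at 37C, 5% CO2. After the CCF4 read, CellTiter-Glo was added; ATP luminescence was read after 30 min at room temperature.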
# [2] = molecular target: Cellular tumor antigen p53 (Homo sapiens) (UniProt P04637); experiment: TOX21_p53_BLA_p2_ratio: Tox21 HCT-116 p53 Agonism Beta-lactamase Assay, Ratio, Phase 2 (AID 2283592)
# How it was run: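 HCT116 cells carrying a p53-responsive beta-lactamase reporter were plated, incubated 5 h at 37C, then dosed with compounds in DMSO (217-fold dilution) for 16 h. CCF4-AM substrate was added for 2 h at room temperature; the 460/530 nm emission ratio gave gain-of-signal activity relative to DMSO.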
# [3] = molecular target: Cellular tumor antigen p53 (Homo sapiens) (UniProt P04637); experiment: TOX21_p53_BLA_p3_ratio: Tox21 HCT-116 p53 Agonism Beta-lactamase Assay, Ratio, Phase 3 (AID 2283596)
# How it was run: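 HCT116 p53-bla cells (4000/well) given compound in DMSO (217-fold dilution) after 5 h, incubated 16 h at 37C. CCF4-AM substrate 2 h at room temperature; 460/530 nm emission ratio, gain fitted against DMSO.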
# [4] = TOX21_p53_BLA_p4_viability: Viability Assessment in the Tox21 HCT-116 p53 Agonism Beta-lactamase Assay, Phase 4 (AID 2283597);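 also: hits lower the luminescence signal meaning cytotoxicity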
# How it was run: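 HCT116 p53-bla cells (4000/well) rested 5 h at 37C, then received compounds in DMSO (217-fold dilution) for 16 h at 37C, 5% CO2. CellTiter-Glo was added after the CCF4-AM read, and luminescence was read after 30 min at room temperature.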
# [5] = TOX21_p53_BLA_p5_viability: Viability Assessment in the Tox21 HCT-116 p53 Agonism Beta-lactamase Assay, Phase 5 (AID 2283600)
# How it was run: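 Cells were plated at 4000/well, rested 5 h at 37C, then given compounds in DMSO (217-fold dilution) for 16 h at 37C, 5% CO2. Following the CCF4-AM beta-lactamase read, CellTiter-Glo was added and luminescence was read after 30 min at room temperature.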
# [6] = molecular target: Cellular tumor antigen p53 (Homo sapiens) (UniProt P04637); experiment: TOX21_p53_BLA_p4_ratio: Tox21 HCT-116 p53 Agonism Beta-lactamase Assay, Ratio, Phase 4 (AID 2283601)
# How it was run: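 HCT116 cells carrying an inducible beta-lactamase reporter were plated at 4000 cells/well, rested 5 h, then exposed to compounds in DMSO (217-fold dilution) for 16 h at 37C. CCF4-AM substrate was loaded 2 h at room temperature; 460/530 nm emission ratio scored gain-of-signal versus DMSO.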
# [7] = molecular target: Cellular tumor antigen p53 (Homo sapiens) (UniProt P04637); experiment: TOX21_p53_BLA_p5_ratio: Tox21 HCT-116 p53 Agonism Beta-lactamase Assay, Ratio, Phase 5 (AID 2283599)
# How it was run: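 HCT-116 cells carrying a p53-inducible beta-lactamase reporter were seeded at 4000 cells/well and dosed after 5 h with compound in DMSO (217-fold dilution). After 16 h at 37C, CCF4-AM substrate was added for 2 h, and the 460/530 nm emission ratio was scored as gain-of-signal versus DMSO.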
# [8] = molecular target: PGR (gene 5241) (UniProt P06401); experiment: TOX21_PR_BLA_Followup_Antagonist_ratio: Tox21 HEK293 Progesterone Receptor (PR) Antagonism Beta-lactamase Follow-Up Assay, Ratio (AID 2283934)
# How it was run: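 PR-UAS-bla HEK293T cells, 3,000/well in 2% charcoal-stripped FBS, given compound plus 1nM R5020 agonist for 16 hr at 37C. Beta-lactamase FRET substrate 2 hours, ratio cleaved/uncleaved fluorescence; viability by CellTiter-Glo in same wells.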
# [9] = TOX21_PR_BLA_Followup_Agonist_viability: Viability Assessment in the Tox21 HEK293 Progesterone Receptor (PR) Agonism Beta-lactamase Follow-Up Assay (AID 2283935);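 also: signal loss means lower viability so actives are cytotoxic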
# How it was run: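 PR-UAS-bla HEK293T cells in 2% charcoal-stripped FBS medium, plated 6 hr before compound addition, exposed 16 hr at 37C. Viability read by CellTiter-Glo ATP luminescence after 30 min at room temperature, in the same wells as the beta-lactamase readout.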
# [10] = TOX21_PR_BLA_Followup_Antagonist_viability: Viability Assessment in the Tox21 HEK293 Progesterone Receptor (PR) Antagonism Beta-lactamase Follow-Up Assay (AID 2283936);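 also: hits lower the luminescence signal meaning cytotoxicity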
# How it was run: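 PR-UAS-bla HEK293T cells (3,000/well, 2% charcoal-stripped FBS) given compound plus R5020 agonist, 16 h at 37C. CellTiter-Glo added after bla read, 30 min at room temperature; luminescence loss indicates cytotoxicity.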
# [11] = molecular target: PGR (gene 5241) (UniProt P06401); experiment: TOX21_PR_LUC_Followup_Antagonist: Tox21 HEK293 Progesterone Receptor (PR) Antagonism Luciferase Follow-Up Assay (AID 2283938);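 also: curve fitted upward as signal gain over DMSO baseline despite antagonist label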
# How it was run: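 HEK293-PR-A-luc cells were precultured 5 days in medium with 10% charcoal-stripped FBS, seeded 3,000/well, then exposed to compounds in DMSO for 16 h at 37C. Luciferase was read by ONE-Glo luminescence after 30 min at room temperature.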
# [12] = TOX21_PR_LUC_Followup_Agonist_viability: Viability Assessment in the Tox21 HEK293 Progesterone Receptor (PR) Agonism Luciferase Follow-Up Assay (AID 2283941);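 also: loss of signal means cytotoxicity so actives lower viability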
# How it was run: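 HEK293-PR-A-luc cells, kept in 10% charcoal-stripped FBS medium, were treated with compounds for 16 h at 37C. Viability read as cellular ATP by luciferase-coupled luminescence; loss of signal indicates cytotoxicity.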
# [13] = molecular target: Thyroid hormone receptor alpha (Rattus norvegicus) + Thyroid hormone receptor beta (Rattus norvegicus) (UniProt P18113+P63059); experiment: TOX21_TR_LUC_GH3_Antagonist_Followup: Tox21 GH3 Thyroid Hormone Receptor Antagonism Luciferase Follow-Up Assay (AID 2283942)
# How it was run: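 Rat pituitary GH3 cells with a TRα/TRβ-driven luciferase reporter, 5 h attachment, then 15 concentrations (92 uM to 5nM final) plus 1.0 nM T3 agonist, 24 h at 37C/5% CO2. ONE-Glo luminescence; signal change fitted against DMSO baseline.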
# [14] = TOX21_TR_RXR_BLA_Antagonist_Followup_viability: Viability Assessment in the Tox21 Thyroid Hormone Receptor beta Retinoid X Receptor alpha (RXRa) Antagonism Beta-lactamase (BLA) Follow-Up Assay (AID 2283979)
# How it was run: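 RXRa-UAS-bla HEK293T cells seeded 2,500/well in phenol red-free DMEM with 2% charcoal-stripped FBS, attached 5 h, then exposed to compounds at 11 concentrations in triplicate for 16 h at 37C/5% CO2. Viability read by CellTiter-Glo ATP luminescence; bidirectional fit versus DMSO.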
# Sequence of Cellular tumor antigen p53 (Homo sapiens) (P04637 whole entry, looked up): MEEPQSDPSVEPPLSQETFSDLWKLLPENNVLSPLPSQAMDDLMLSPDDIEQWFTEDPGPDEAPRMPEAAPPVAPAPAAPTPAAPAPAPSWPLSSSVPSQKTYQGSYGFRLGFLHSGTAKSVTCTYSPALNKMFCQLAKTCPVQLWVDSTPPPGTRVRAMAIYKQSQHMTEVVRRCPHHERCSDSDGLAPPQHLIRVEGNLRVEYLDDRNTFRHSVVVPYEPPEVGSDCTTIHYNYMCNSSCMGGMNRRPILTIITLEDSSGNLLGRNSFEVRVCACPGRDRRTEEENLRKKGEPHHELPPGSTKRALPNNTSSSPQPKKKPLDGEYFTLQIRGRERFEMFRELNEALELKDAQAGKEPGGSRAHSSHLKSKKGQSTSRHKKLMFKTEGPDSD
# Sequence of PGR (gene 5241) (P06401 whole entry, looked up): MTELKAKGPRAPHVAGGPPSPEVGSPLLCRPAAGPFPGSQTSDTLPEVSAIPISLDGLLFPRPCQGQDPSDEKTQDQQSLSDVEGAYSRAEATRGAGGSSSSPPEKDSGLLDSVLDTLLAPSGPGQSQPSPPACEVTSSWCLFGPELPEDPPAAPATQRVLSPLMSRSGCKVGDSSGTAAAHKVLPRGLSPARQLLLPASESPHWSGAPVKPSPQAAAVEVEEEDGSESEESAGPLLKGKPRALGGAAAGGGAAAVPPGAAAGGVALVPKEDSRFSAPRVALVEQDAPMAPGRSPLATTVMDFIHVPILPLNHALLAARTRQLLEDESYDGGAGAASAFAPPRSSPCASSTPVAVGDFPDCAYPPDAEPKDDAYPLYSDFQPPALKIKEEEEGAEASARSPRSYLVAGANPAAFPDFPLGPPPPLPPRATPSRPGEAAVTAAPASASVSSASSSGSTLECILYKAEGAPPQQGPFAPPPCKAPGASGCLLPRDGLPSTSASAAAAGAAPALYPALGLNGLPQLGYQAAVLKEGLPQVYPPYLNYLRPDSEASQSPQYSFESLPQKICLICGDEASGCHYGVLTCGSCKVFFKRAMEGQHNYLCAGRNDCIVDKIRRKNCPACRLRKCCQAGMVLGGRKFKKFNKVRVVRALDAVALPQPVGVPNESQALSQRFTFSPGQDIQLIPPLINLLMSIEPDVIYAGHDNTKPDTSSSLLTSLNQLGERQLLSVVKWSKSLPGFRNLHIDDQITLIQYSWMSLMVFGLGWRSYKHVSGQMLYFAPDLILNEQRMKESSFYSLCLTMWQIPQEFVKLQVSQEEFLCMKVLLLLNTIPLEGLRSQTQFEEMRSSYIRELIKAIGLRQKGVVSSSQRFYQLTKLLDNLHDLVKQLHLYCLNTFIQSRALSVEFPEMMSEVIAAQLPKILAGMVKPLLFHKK
smiles,measurement,setting,value
CN1CCN(C(=O)O[C@H]2c3nccnc3C(=O)N2c2ccc(Cl)cn2)CC1,outcome,[1],inactive
same,outcome,[2],inactive
same,outcome,[3],inactive
same,outcome,[4],inactive
same,outcome,[5],inactive
same,outcome,[6],inactive
CC(C)(O)[C@@H]1[C@H]2OC(=O)[C@@H]1[C@]1(O)C[C@H]3O[C@]34C(=O)O[C@H]2[C@]14C (tested in a mixture with another compound),outcome,[1],inactive
same,outcome,[2],inactive
same,outcome,[3],inactive
same,outcome,[4],inactive
same,outcome,[7],inactive
same,outcome,[6],inactive
O=C1CN=C(c2ccccc2)c2cc(Cl)ccc2N1,outcome,[1],inactive
same,outcome,[2],inactive
same,outcome,[3],inactive
same,outcome,[4],inactive
CCOc1ccc2c3c1O[C@H]1[C@@H](O)C=C[C@H]4[C@@H](C2)N(C)CC[C@@]341,outcome,[1],inactive
same,outcome,[2],inactive
same,outcome,[3],inactive
same,outcome,[4],inactive
COCCC#N,outcome,[1],inactive
same,outcome,[2],inactive
same,outcome,[3],inactive
same,outcome,[4],inactive
same,outcome,[5],inactive
C=CC=O,outcome,[1],inactive
same,outcome,[2],inactive
same,outcome,[3],inactive
same,outcome,[4],inactive
same,outcome,[7],inactive
same,outcome,[5],inactive
ClCc1ccc(Cl)cc1Cl,outcome,[1],inactive
same,outcome,[2],inactive
same,outcome,[3],inactive
same,outcome,[7],inactive
same,outcome,[5],inactive
COP(=O)(OC)OC(=CCl)c1cc(Cl)c(Cl)cc1Cl,outcome,[1],inactive
same,outcome,[2],inactive
same,outcome,[3],inactive
same,outcome,[4],inactive
same,outcome,[7],inactive
same,outcome,[6],inactive
CC(=O)C1CCOC1=O (centres undefined),outcome,[1],inactive
same,outcome,[2],inactive
same,outcome,[3],inactive
same,outcome,[7],inactive
same,outcome,[5],inactive
same,outcome,[6],inactive
CCCSc1cc(OC)c(CCN)cc1OC,outcome,[1],inactive
same,AC50,[2],26.1 µM (active)
same,AC50,[3],48 µM (active)
same,outcome,[4],inactive
same,AC50,[7],43.7 µM (active)
same,outcome,[5],inactive
same,AC50,[6],24.4 µM (active)
C[C@]12CC[C@@H]3c4ccc(OC(=O)N(CCCl)CCCl)cc4CC[C@H]3[C@@H]1CC[C@@H]2OP(=O)(O)O,outcome,[1],inactive
same,AC50,[2],8.82 µM (active) and 26.6 µM (active)
same,AC50,[3],7.01 µM (active) and 23.1 µM (active)
same,outcome,[4],inactive
same,AC50,[7],7.78 µM (active) and 24.6 µM (active)
same,outcome,[5],inactive
same,AC50,[6],8.9 µM (active) and 36.3 µM (active)
ClC=C(Cl)Cl,outcome,[1],inactive
same,outcome,[2],inactive
same,outcome,[3],inactive
same,outcome,[4],inactive
same,outcome,[7],inactive
same,outcome,[6],inactive
COC(C)(C)C,outcome,[1],inactive
same,outcome,[2],inactive
same,outcome,[3],inactive
same,outcome,[4],inactive
same,outcome,[7],inactive
same,outcome,[5],inactive
same,outcome,[6],inactive
CCC(C)Cl (centres undefined),outcome,[1],inactive
same,outcome,[2],inactive
same,outcome,[3],inactive
same,outcome,[4],inactive
same,outcome,[7],inactive
same,outcome,[5],inactive
same,outcome,[6],inactive
CCOP(=S)(OCC)Oc1ncn(-c2ccccc2)n1,outcome,[1],inactive
same,outcome,[2],inactive
same,outcome,[3],inactive
same,outcome,[4],inactive
same,outcome,[5],inactive
same,outcome,[6],inactive
C=CC(=O)OC(C)(C)C,outcome,[1],inactive
same,outcome,[2],inactive
same,outcome,[3],inactive
same,outcome,[4],inactive
same,outcome,[7],inactive
same,outcome,[5],inactive
C#C[C@]1(O)C=C[C@H]2[C@@H]3CCC4=CC(=O)CC[C@@H]4[C@H]3CC[C@@]21CC,outcome,[1],inactive
same,outcome,[2],inactive
same,outcome,[3],inactive
same,outcome,[4],inactive
same,outcome,[7],inactive
same,outcome,[6],inactive
Nc1nc(N)c(N)c(N)n1,outcome,[1],inactive
same,outcome,[2],inactive
same,outcome,[3],inactive
same,outcome,[4],inactive
c1ccc(OCC2CO2)cc1 (centres undefined),outcome,[1],inactive
same,outcome,[2],inactive
same,outcome,[3],inactive
same,outcome,[4],inactive
same,outcome,[5],inactive
same,outcome,[6],inactive
Cn1c(N)nc2c3cccnc3ccc21,outcome,[1],inactive
same,outcome,[2],inactive
same,outcome,[3],inactive
same,outcome,[4],inactive
same,outcome,[7],inactive
same,outcome,[6],inactive
CNC(=O)Oc1cc(C)cc(C(C)C)c1,outcome,[1],inactive
same,outcome,[2],inactive
same,outcome,[3],inactive
same,outcome,[4],inactive
same,outcome,[7],inactive
same,outcome,[5],inactive
same,outcome,[6],inactive
Clc1ccc([C@@H]2C[C@H]3CC[C@@H]2N3)cn1,outcome,[1],inactive
same,outcome,[2],inactive
same,outcome,[3],inactive
same,outcome,[4],inactive
same,outcome,[7],inactive
same,outcome,[6],inactive
CCCC(=O)Cl,outcome,[1],inactive
same,outcome,[2],inactive
same,outcome,[3],inactive
same,outcome,[4],inactive
same,outcome,[5],inactive
Cc1ccc2c(C)cccc2c1,outcome,[1],inactive
same,outcome,[2],inactive
same,outcome,[3],inactive
same,outcome,[4],inactive
same,outcome,[7],inactive
same,outcome,[5],inactive
same,outcome,[6],inactive
O=P(O)(O)C(Cl)(Cl)P(=O)(O)O,outcome,[1],inactive
same,outcome,[2],inactive
same,outcome,[3],inactive
same,outcome,[4],inactive
same,outcome,[7],inactive
same,outcome,[5],inactive
same,outcome,[6],inactive
CC[C@H]1C[C@H]2[C@@H]3CCC4=CC(=O)CC[C@@H]4[C@H]3CC[C@]2(C)[C@H]1O,outcome,[1],inactive
same,outcome,[2],inactive
same,outcome,[3],inactive
same,outcome,[4],inactive
same,outcome,[6],inactive
same,outcome,[8],inactive
same,outcome,[9],inactive
same,outcome,[10],inactive
same,outcome,[11],inactive
same,outcome,[12],inactive
same,outcome,[13],inactive
same,outcome,[14],inactive
O=C(CCl)c1ccc(Oc2ccc(C(=O)CCl)cc2)cc1,outcome,[1],inactive
same,AC50,[2],43.4 µM (active)
same,outcome,[3],inactive
same,outcome,[4],inactive
same,outcome,[7],inactive
same,AC50,[6],41.9 µM (active)
CCCCCc1cc(O)c2c(c1)OC(C)(C)c1ccc(C)cc1-2,AC50,[1],14.4 µM (active)
same,AC50,[2],22.3 µM (active)
same,AC50,[3],34.4 µM (active)
same,AC50,[4],14.9 µM (active)
same,AC50,[7],23.9 µM (active)
same,AC50,[5],19.8 µM (active)
C=CCOC(C)=O,outcome,[1],inactive
same,outcome,[2],inactive
same,outcome,[3],inactive
same,outcome,[7],inactive
same,outcome,[5],inactive
same,outcome,[6],inactive
COc1cc(CCN)cc(OC)c1OC,outcome,[1],inactive
same,outcome,[2],inactive
same,outcome,[4],inactive
same,outcome,[7],inactive
same,outcome,[5],inactive
C=CC(C)(CCC=C(C)C)OC(=O)c1ccccc1N (centres undefined),outcome,[1],inactive
same,outcome,[2],inactive
same,outcome,[3],inactive
same,outcome,[7],inactive
same,outcome,[5],inactive
same,outcome,[6],inactive
